# A selection: hits, their analogues and other compounds. The true share with any hit is near 4.6%.
# USP2a inh – USP2a (human) protease inhibition. O75604. USP2a enzymatic assay, qHTS inhibition. Potency, µM (top dose mostly 38.3 µM), without a hit: at the top dose activity change, negative = inhibition, most hits filed as inhibitors. actives 0.1% (n = 60,000); note: nearly all actives have a fitted effect of over 60% in size
#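 Coupled readout: USP2-cleaved Ub-PLA2 (20nM final) turns over NBD C6-HPC (20uM final), Ex 460nm/Em 535nm after 2.5 h, time-zero read flagging artifacts. Enzyme (20nM final, pH 8.0 Tris) given 30 min RT with compound first; NEM defines full inhibition.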
# GBA mod – alters purified human glucocerebrosidase activity | actives 1.1% (n = 48,000) | purified enzyme, resorufin glucoside fluorescence (screen aimed at inhibitors), 20 min | Potency, µM | AID 360 | P04062; in the data active = potency below about 15 µM; inconclusive = mostly about 16 µM to 33 µM;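 note: the screen sought inhibitors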
#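 Compounds titrated against 0.2 nM normal enzyme, 30 uM resorufin beta-D-glucopyranoside substrate, citrate/phosphate buffer with taurocholate and tween-20, pH 5.9. Reaction ran 20 min at room temperature; fluorescence (Ex 548/Em 600) gave AC50.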
# ALOX15 inhib – 15-hLO (ALOX15) enzyme inhibition; purified 15hLO-1, xylenol orange hydroperoxide absorbance; P16050; actives 1.4% (n = 74,000); Potency, µM (titrated, usually from 57.1 µM), inactives show at the top dose activity change, negative = inhibition, hits mostly inhibitors; note: % is set by controls: 0 for no effect and ±100 for the full control effect; nearly all actives have a fitted effect of over 55% in size
# Target sequence (P16050 whole entry, looked up): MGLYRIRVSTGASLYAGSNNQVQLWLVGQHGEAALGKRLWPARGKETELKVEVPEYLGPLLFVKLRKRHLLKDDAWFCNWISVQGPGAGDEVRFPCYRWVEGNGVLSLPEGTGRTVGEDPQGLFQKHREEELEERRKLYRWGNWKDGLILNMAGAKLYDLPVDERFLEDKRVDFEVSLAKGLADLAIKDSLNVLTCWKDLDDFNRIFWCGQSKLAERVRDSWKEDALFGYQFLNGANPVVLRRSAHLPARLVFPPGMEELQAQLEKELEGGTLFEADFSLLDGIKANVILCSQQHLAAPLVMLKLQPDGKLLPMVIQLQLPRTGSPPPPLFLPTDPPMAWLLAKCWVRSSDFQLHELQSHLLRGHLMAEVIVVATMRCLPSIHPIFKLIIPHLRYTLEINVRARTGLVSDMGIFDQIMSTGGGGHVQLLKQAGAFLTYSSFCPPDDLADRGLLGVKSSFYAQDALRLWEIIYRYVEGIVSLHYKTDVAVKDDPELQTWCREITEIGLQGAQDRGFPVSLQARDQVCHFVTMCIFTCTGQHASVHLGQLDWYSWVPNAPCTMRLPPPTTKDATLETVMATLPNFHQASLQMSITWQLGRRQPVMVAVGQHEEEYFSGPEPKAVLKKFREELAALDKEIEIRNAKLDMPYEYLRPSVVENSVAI
#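 Readout: Fe(III)-xylenol orange absorbance, 573-to-405 nm ratio as reaction progress. Enzyme 40 nM purified human 15hLO-1, substrate 50 uM arachidonic acid, 6 min RT after 15 min compound preincubation; Hepes pH 7.5 buffer with Triton X-100.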
# Hsp90 Hop PPI – changes Hsp90-Hop TPR2A binding signal, up or down. Potency, µM (titrated, usually from 57 µM), without a hit: at the highest dose activity change, negative = inhibition. actives 0.44% (n = 71,000). AlphaScreen TPR2A-His6 binding biotin-Hsp90 C-terminal peptide; active = well fitted curve in either direction with a large enough effect; inconclusive = small, poorly fitted or top-dose-only effect, or another doubt; note: % is set by controls: 0 for no effect and ±100 for the full control effect
# Tau filament bind – binds recombinant human tau filaments; P10636; recombinant tau filaments, thioflavin S fluorescence, 15 h; filaments grown with octadecylsulfate alongside compound; Potency, µM (titrated, usually from 57.1 µM), without a hit: at the top dose activity change, negative = inhibition; actives 2% (n = 71,000); AID 596;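 note: % is set by controls: 0 for no effect and ±100 for the full control effect; actives lower thioflavin S fluorescence by blocking filaments or displacing dye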
#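 His-tagged recombinant human tau (exons 2, 3, 10; 1 uM final) fibrillized with 30 uM sodium octadecylsulfate, 15 h at 37 C, in pH 7.4 HEPES buffer with 10 uM thioflavine S and 5 mM DTT. Reduced ThS fluorescence (450/510 nm) marks activity.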
# Bst PK mod – modulators of Bacillus stearothermophilus pyruvate kinase | purified pyruvate kinase, luminescence ATP production; ribose 5-phosphate activator present at AC10 | Potency, µM | AID 361 | actives 1.2% (n = 51,000); in the data active = potency below about 11 µM; inconclusive = mostly about 12 µM to 25 µM;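 the screen sought inhibitors and activators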;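 note: scaled between full activation by ribose 5 phosphate and full inhibition by luteolin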
# Active calls of the source: *; i = inactive; ? = inconclusive; . = no result given; [ ] = another dose, or the depositor's remark. Unless noted, calls come from the whole dose curve; as a rule, active = well fitted curve in the direction sought with a large enough effect; inconclusive = small, poorly fitted or top-dose-only effect, or another doubt; inactive = no such curve, though single readings can be large; an effect the other way counts as inactive or inconclusive. Potency is the fitted concentration of half-maximal effect.
SMILES,USP2a inh,GBA mod,ALOX15 inhib,Hsp90 Hop PPI,Tau filament bind,Bst PK mod
COc1ccc(OCCNS(=O)(=O)c2ccccc2)cc1,7%,.,2%,2%,5%,.
Cc1cnc(CNc2ccnc(-c3cccnc3)n2)cn1,-1%,.,-17%,-4%,-5%,.
Cc1ccc(-n2ncc3c(=O)n(CC#N)cnc32)cc1C,3%,>77,-3%,3%,21%,>57
Cc1cc(N/C=C/C(=O)c2cccc3ccccc23)no1,.,.,.,.,.,9.3*
O=C(c1ccc2c(c1)OCO2)N(CC1CCCO1)C1(C(=O)NC2CCCC2)CCCCC1 (stereo unspecified),12%,>77,-2%,-9%,-2%,>57
O=C1C(C=NCc2ccco2)=C(O)c2ccccc21,8%,.,-7%,-8%,25µM*,.
O=c1cc(N2CCN(c3ccccc3F)CC2)[nH]c(=O)n1-c1ccc(Br)cc1,.,.,3%,-2%,15%,.
COc1ccc(C2CC(C(F)(F)F)n3nc(C(=O)O)c(Cl)c3N2)cc1OC (stereo unspecified),-6%,.,4%,-1%,-8%,.
CC(C)(C)/C(O)=C(/C#N)c1nc2ccccc2[nH]1,10%,>77,-17%,-1%,-5%,.
CCSc1ccc2c(c1)N(CCCN1CCN(C)CC1)c1ccccc1S2,15%[17.1 µM],.,3%[25.6 µM],-10%[26 µM],4µM*,.
CN=c1scc(C)n1/N=C/c1ccc2c(c1)OCO2,7%,>77,7%,?,?,3.2*
O=c1c2ccccc2sn1-c1ccc(S(=O)(=O)N2CCCC2)cc1,0%,>77,0.1µM*,-5%,1%,>57
Cc1nn(-c2ccccc2)c2c1C(c1c(C)[nH]c(C#N)c1C)C(C#N)=C(N)O2 (stereo unspecified),3%,11*,-2%,-3%,-20%,>57
Nc1nc2c(nc(Br)n2[C@@H]2O[C@H]3COP(=O)(O)O[C@H]3[C@@H]2O)c(=O)[nH]1,.,.,-13%[25.6 µM],-4%,?,.
COc1ccc(-c2ccc(-c3noc(-c4cccc(OC)c4)n3)c(OC)n2)cc1,-2%,6*,1%,-1%,9%,>57
COc1ccc(C2C3=C(CC(C)(C)CC3=O)Oc3ncn(CC(C)C)c(=N)c32)cc1 (stereo unspecified),22%,>77,0%,-9%,4µM*,>57
O=C(Nc1c(C(=O)O)[nH]c2ccccc12)NC1CCCCC1,7%,>77,-19%,?,-25%,>57
CCOC(=O)C1CCCN(S(=O)(=O)c2cc(OCC(N)=O)c(C)cc2Cl)C1 (stereo unspecified),8%,>77,-3%,-3%,2%,>57
O=C(COc1ccccc1)Nn1cnc2ccccc21,-5%,>77,13µM*,-7%,-3%,>57
CC(C)OC(=O)c1ccc(N2C(=O)C3CC=CCC3C2=O)cc1 (stereo unspecified),-3%,>77,1%,1%,-3%,>57
CCCCn1c(SCC(=O)NC(=O)NCc2ccco2)nc2cc(S(N)(=O)=O)ccc21,24%,.,10µM*,-9%,15%,>57
CCN1CCN(c2ccc(NC(=O)COc3ccccc3Cl)cc2)CC1,7%,15*,-14%,-3%,-18%,>57
O=C(C[N+]12CN3CN(CN(C3)C1)C2)c1ccc(-c2ccccc2)cc1,.,.,24%[11.4 µM],-2%[11 µM],3.2µM*,.
CC(C)Oc1ccc(C(=O)Nc2ccc(N3CCCC3)cc2)cc1,28%[7.66 µM],.,1.3µM*,?,2µM*,.
CCCCN(CCCC)C(=O)CSc1nnc2n(C)c(=O)c3c4c(sc3n12)CCCC4,.,.,.,.,.,>26
SMILES,USP2a inh,GBA mod,ALOX15 inhib,Hsp90 Hop PPI,Tau filament bind,Bst PK mod
CCn1c(=O)c(C(=O)NCCNCCO)c(O)c2ccccc21,5%,>77,?,47%,22%,>57
O=C(Nc1ccc(CN2CCOCC2)cc1)c1ccc(-c2ccc(Br)cc2)o1,47%,.,-23%,-13%,6%,7.1*
Cc1onc(-c2ccccc2Cl)c1C(=O)Nc1ccc2c(c1)OCO2,.,.,-2%,.,.,.
CCCCOc1ccc(OCCCC)c2c1NC1(N2)C(=O)N(C(C)=O)c2ccccc21,2%,6.1*,0%,-4%,-82%,>57
CC1CN(S(=O)(=O)c2ccc(NC(=O)c3cc(-c4ccccc4O)n[nH]3)cc2)CC(C)O1 (stereo unspecified),38%,7.6*,?,?,300%,>57
COc1ccc2[nH]c3c(=O)n(CCCCC(=O)NCCN4CCCC4)c(=S)[nH]c3c2c1,26%,.,10µM*,-12%,151%,.
Cc1nnc(C)n1N1C(=O)c2cccc3cccc(c23)C1=O,.,.,-24%,.,.,.
NC(=O)c1ccccc1NC(=O)CS(=O)(=O)Cc1ccccc1,-3%,>77,-9%,-6%,16%,3*
CCOc1cc(C(=O)OCC(=O)NCc2ccco2)cc(OCC)c1OCC,27%,i,-8%,-7%,-10%,>57
CN1C(=O)N(C)C2CC1N(C)C(=O)N2C,-5%,>77,4%,-2%,8%,>57
COc1cccc(C(=O)Nc2ccc(NC(=O)C(C)(C)C)cn2)c1,-1%,>77,-2%,1%,-6%,3.7*
c1ccc2c(c1)C(=NCC1CCCO1)NC2=NCC1CCCO1 (stereo unspecified),-4%,>77,0%,-1%,-20%,>57
Cc1cc(NCCN2CCOCC2)n2ncc(-c3ccc(Cl)cc3)c2n1,-18%,i,-13%,2%,-2%,>57
CC1=C(CCC(=O)O)c2cc3nc(cc4[nH]c(cc5[nH]c(cc1n2)c(C)c5C(C)O)c(C)c4C(C)O)C(C)=C3CCC(=O)O (stereo unspecified),-7%,.,-14%,.,.,.
CC(C)n1cnc2cc(NCc3nc4ccccc4n3C)ccc21,4%,>77,19%,-10%,15%,.
Cc1ccccc1-n1c(SC/C(O)=C(\C#N)c2nc3ccccc3[nH]2)nnc1-c1ccncc1,24%,>77,?,-20%,12%,.
Cc1ccc(C(=O)OCC(=O)N2CC(=O)Nc3ccccc32)s1,-3%,>77,1%,-3%,-8%,>57
COc1ccc(OC)c2[nH]c(=O)c(CCNS(=O)(=O)c3ccccc3)cc12,10%,>77,3%,4%,0%,?
Nn1c(-c2ccccn2)nnc1-c1ccccn1,-2%,>77,16%,?,-19%,>57
Cc1cc(C2N=C(N)Nc3nc4ccccc4n32)c(C)n1-c1ccccc1Cl (stereo unspecified),28%,13*,-13%,-12%,122%,>57
N=c1c2c(-c3ccccc3)c(-c3ccccc3)n(Cc3ccccc3)c2ncn1CCCn1ccnc1,.,.,.,.,.,>26
CC(C)(C)NC(=O)c1ccc2nccnc2c1,0%,>77,4%,-2%,-6%,i
